Where “and” joins values, the source holds several entries; their conditions need not be identical. Equal entries are not always repeated. About 2,000 (36%) of roughly 5,500 compounds were called active. Another 18% or so got no clear call; they are omitted. Cut-off read from the data, not from the text of the source: active = normalized growth mostly below about 0.91 (no sharp cut-off); inconclusive = no clear call, values can overlap the other calls; inactive = mostly above about 0.92. This is one part of the list.
Assay: chemical genetic growth profiling, strain panel (AID 1159580);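 note: tested at 20 µM; growth read once vehicle control cultures reached saturation at 30 °C; 1 = growth at the plate median or of vehicle wells; lower values mean less growth of the strain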
Conditions: growth OD

Measured: normalized growth

Nc1ccncc1
inactive: S. cerevisiae deletion strains, locus YJR075W, strain HOC1, hits give low values 1.03 and 1 | S. cerevisiae deletion strains, locus YKL009W, strain mrt4, hits give low values 1.03 | S. cerevisiae deletion strains, locus YKL068W, hits give low values 0.988 | S. cerevisiae deletion strains, locus YKL085W, strain MDH1 (second series), hits give low values 0.995 | S. cerevisiae deletion strains, locus YKL085W, strain MDH1, hits give low values 0.995 | S. cerevisiae deletion strains, locus YKL160W, strain elf1, hits give low values 0.994 | S. cerevisiae deletion strains, locus YKL190W, strain CNB1, hits give low values 1.01 | S. cerevisiae deletion strains, locus YKR001C, strain vps1, hits give low values 0.931 | S. cerevisiae deletion strains, locus YKR026C, strain gcn3, hits give low values 0.984 | S. cerevisiae deletion strains, locus YKR091W, strain srl3, hits give low values 0.987 | S. cerevisiae deletion strains, locus YLL001W, strain dnm1, hits give low values 0.981 | S. cerevisiae deletion strains, locus YLL026W, hits give low values 0.999 | S. cerevisiae deletion strains, locus YLL041C, strain sdh2, hits give low values 0.989 | S. cerevisiae deletion strains, locus YLR027C, strain aat2, hits give low values 0.994 | S. cerevisiae deletion strains, locus YLR039C, strain RIC1, hits give low values 1 | S. cerevisiae deletion strains, locus YLR058C, strain SHM2, hits give low values 1.02 | S. cerevisiae deletion strains, locus YLR102C, strain apc9, hits give low values 0.97 | S. cerevisiae deletion strains, locus YLR113W, strain HOG1, hits give low values 0.958 | S. cerevisiae deletion strains, locus YLR221C, strain rsa3, hits give low values 1 | S. cerevisiae deletion strains, locus YLR258W, strain gsy2, hits give low values 0.987 | S. cerevisiae deletion strains, locus YLR262C, strain YPT6 (second series), hits give low values 0.971 | S. cerevisiae deletion strains, locus YLR262C, strain YPT6, hits give low values 1.02 | S. cerevisiae deletion strains, locus YLR268W, strain sec22, hits give low values 0.921 | S. cerevisiae deletion strains, locus YLR320W, strain mms22, hits give low values 0.993 | S. cerevisiae deletion strains, locus YLR330W, strain CHS5, hits give low values 1.01 | S. cerevisiae deletion strains, locus YLR342W, strain FKS1 (second series), hits give low values 1.02 | S. cerevisiae deletion strains, locus YLR342W, strain FKS1, hits give low values 0.991 | S. cerevisiae deletion strains, locus YLR357W, strain rsc2, hits give low values 1.01 | S. cerevisiae deletion strains, locus YLR370C, strain arc18, hits give low values 0.997 | S. cerevisiae deletion strains, locus YLR371W, strain rom2, hits give low values 0.976 | S. cerevisiae deletion strains, locus YLR384C, strain iki3, hits give low values 0.994 | S. cerevisiae deletion strains, locus YLR418C, strain cdc73, hits give low values 0.935 | S. cerevisiae deletion strains, locus YML016C, strain PPZ1, hits give low values 1.02 | S. cerevisiae deletion strains, locus YML032C, strain rad52, hits give low values 0.957 | S. cerevisiae deletion strains, locus YML120C, strain ndi1, hits give low values 0.998 | S. cerevisiae deletion strains, locus YML124C, strain tub3, hits give low values 0.977 | S. cerevisiae deletion strains, locus YMR058W, strain fet3, hits give low values 1 | S. cerevisiae deletion strains, locus YMR078C, strain ctf18, hits give low values 0.958 | S. cerevisiae deletion strains, locus YMR125W, strain sto1, hits give low values 0.984 | S. cerevisiae deletion strains, locus YMR129W, hits give low values 0.993 | S. cerevisiae deletion strains, locus YMR205C, strain PFK2, hits give low values 0.999 | S. cerevisiae deletion strains, locus YMR223W, strain ubp8, hits give low values 0.977 | S. cerevisiae deletion strains, locus YMR231W, strain pep5, hits give low values 0.995 | S. cerevisiae deletion strains, locus YMR263W, strain SAP30, hits give low values 1.02 and 1.01 | S. cerevisiae deletion strains, locus YMR307W, strain GAS1, hits give low values 1.01 | S. cerevisiae deletion strains, locus YNL067W, strain RPL9B, hits give low values 1.01 | S. cerevisiae deletion strains, locus YNL071W, strain lat1, hits give low values 0.995 | S. cerevisiae deletion strains, locus YNL128W, strain TEP1, hits give low values 1.02 | S. cerevisiae deletion strains, locus YNL153C, strain GIM3, hits give low values 1.01 and 1 | S. cerevisiae deletion strains, locus YNL175C, strain NOP13, hits give low values 1 | S. cerevisiae deletion strains, locus YNL183C, strain NPR1, hits give low values 0.912 | S. cerevisiae deletion strains, locus YNL197C, strain WHI3, hits give low values 1.01 | S. cerevisiae deletion strains, locus YNL209W, strain ssb2, hits give low values 0.993 | S. cerevisiae deletion strains, locus YNL224C, strain SQS1, hits give low values 0.998 | S. cerevisiae deletion strains, locus YNL233W, strain BNI4, hits give low values 1 | S. cerevisiae deletion strains, locus YNL248C, strain rpa49, hits give low values 0.993 | S. cerevisiae deletion strains, locus YNL250W, strain rad50, hits give low values 0.978 | S. cerevisiae deletion strains, locus YNL271C, strain bni1, hits give low values 0.942 | S. cerevisiae deletion strains, locus YNL298W, strain CLA4, hits give low values 0.966 | S. cerevisiae deletion strains, locus YNL307C, strain MCK1, hits give low values 0.947 | S. cerevisiae deletion strains, locus YNL322C, strain KRE1 (second series), hits give low values 0.99 | S. cerevisiae deletion strains, locus YNL322C, strain KRE1, hits give low values 1.01 and 1.02 | S. cerevisiae deletion strains, locus YNR049C, strain mso1, hits give low values 0.99 | S. cerevisiae deletion strains, locus YNR052C, strain pop2, hits give low values 0.974 | S. cerevisiae deletion strains, locus YOL006C, strain TOP1, hits give low values 0.996 | S. cerevisiae deletion strains, locus YOL012C, strain htz1 1.65 | S. cerevisiae deletion strains, locus YOL147C, strain pex11, hits give low values 0.956 | S. cerevisiae deletion strains, locus YOR001W, strain rrp6, hits give low values 0.993 | S. cerevisiae deletion strains, locus YOR061W, strain CKA2, hits give low values 1.02 | S. cerevisiae deletion strains, locus YOR069W, strain VPS5, hits give low values 1.02 | S. cerevisiae deletion strains, locus YOR070C, strain gyp1, hits give low values 0.999 | S. cerevisiae deletion strains, locus YOR080W, strain dia2, hits give low values 0.99 | S. cerevisiae deletion strains, locus YOR083W, strain WHI5 (second series), hits give low values 0.998 | S. cerevisiae deletion strains, locus YOR083W, strain WHI5, hits give low values 1 | S. cerevisiae deletion strains, locus YOR106W, strain vam3, hits give low values 1.01 | S. cerevisiae deletion strains, locus YOR136W, strain idh2, hits give low values 0.974 | S. cerevisiae deletion strains, locus YOR144C, strain elg1, hits give low values 0.963 | S. cerevisiae deletion strains, locus YOR184W, strain ser1, hits give low values 0.904 | S. cerevisiae deletion strains, locus YOR231W, strain MKK1, hits give low values 0.968 | S. cerevisiae deletion strains, locus YOR265W, strain rbl2, hits give low values 0.991 | S. cerevisiae deletion strains, locus YOR270C, strain vph1, hits give low values 0.98 | S. cerevisiae deletion strains, locus YOR290C, strain snf2, hits give low values 1 | S. cerevisiae deletion strains, locus YOR316C, strain cot1, hits give low values 0.973 | S. cerevisiae deletion strains, locus YPL051W, strain arl3, hits give low values 0.988 | S. cerevisiae deletion strains, locus YPL055C, strain LGE1, hits give low values 1.07 | S. cerevisiae deletion strains, locus YPL078C, strain atp4, hits give low values 0.995 | S. cerevisiae deletion strains, locus YPL106C, strain sse1, hits give low values 1 | S. cerevisiae deletion strains, locus YPL240C, strain hsp82, hits give low values 0.983 | S. cerevisiae deletion strains, locus YPL241C, strain CIN2, hits give low values 1.01 | S. cerevisiae deletion strains, locus YPL256C, strain CLN2, hits give low values 0.946 | S. cerevisiae deletion strains, locus YPR119W, strain clb2, hits give low values 0.947 | S. cerevisiae deletion strains, locus YPR141C, strain kar3, hits give low values 0.99 | S. cerevisiae deletion strains, locus YPR163C, strain tif3, hits give low values 0.959 | S. cerevisiae deletion strains, locus YPR167C, strain met16, hits give low values 0.969 | S. cerevisiae deletion strains, strain wtn01, hits give low values 0.963 | S. cerevisiae strains, strain wild type, hits give low values 1.02
